The values that follow come from PubChem BioAssay AID624125 (The Scripps Research Institute Molecular Screening Center, 2012).

The term inhibition denotes the drop in the measured response relative to a control, in per cent.

Hit rate of the full screen: of about 360,000 compounds, about 2,600 (0.72%) were called active.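 The calls were made as follows: active = inhibition above its plate's cutoff, the mean inhibition of sample wells plus 3 SD (cut at about 27% in these data); inactive = the rest.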 Only a selection was taken, and actives are over-represented in it overall.

Sequence of Muscarinic acetylcholine receptor M4 (Homo sapiens) (P08173 whole entry, looked up): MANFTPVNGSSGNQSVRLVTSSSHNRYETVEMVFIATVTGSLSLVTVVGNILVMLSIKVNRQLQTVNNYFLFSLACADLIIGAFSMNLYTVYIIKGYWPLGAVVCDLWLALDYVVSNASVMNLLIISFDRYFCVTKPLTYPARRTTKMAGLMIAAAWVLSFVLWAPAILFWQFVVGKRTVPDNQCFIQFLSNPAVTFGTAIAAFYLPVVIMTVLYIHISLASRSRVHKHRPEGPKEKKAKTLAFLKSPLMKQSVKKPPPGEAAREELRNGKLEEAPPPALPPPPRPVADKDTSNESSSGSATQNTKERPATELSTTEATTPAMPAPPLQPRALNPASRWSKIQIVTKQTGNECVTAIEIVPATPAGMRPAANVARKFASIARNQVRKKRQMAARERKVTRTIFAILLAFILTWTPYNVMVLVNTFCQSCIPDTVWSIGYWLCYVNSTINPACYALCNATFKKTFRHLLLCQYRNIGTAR

This experiment concerns the target Muscarinic acetylcholine receptor M4 (Homo sapiens) (UniProt P08173). Description: CHRM4 blockers of acetylcholine calcium response – CHO cells, Fluo-8 calcium fluorescence, primary screen (AID 624125).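 Also: 0% = acetylcholine EC80 with DMSO and 100% = DMSO without agonist.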 To be noted: CHO-hM4 cells, ACh EC80, Fluo-8 calcium fluorescence; at 3 µM; hits give high values.
For `CCc1ccccc1NC(=O)CN(C)C(=O)COc1ccc(C)nc1[N+](=O)[O-]`, the inhibition is -2.74% (inactive). On to `CCOc1ccc(CN2CCN(Cc3ccc(C)o3)CC2CCO)cc1` (stereo not given), for which the inhibition was 1.46% (inactive). The same measure for `COc1ccc(C(C#N)N2N=C(C)CC2(C)C)cc1` (stereo not given): -4.9% (inactive); for `O=C(O)C1CCN1C1CCCCC1` (stereo not given): 2.3% (inactive). The same measure for `Cc1ccc(N(Cc2ccc(C(=O)Nc3ccccc3C(=O)NCc3ccco3)cc2)S(C)(=O)=O)cc1C`: 39.7% (active).

On to `O=C(Cc1ccc(Cl)cc1)NC(=S)Nc1ccccc1O`, for which the inhibition is 59% (active). The result for `CCOC(=O)C1(Cc2ccccc2C)CCCN(C(=O)CN2C(=O)CSC2=O)C1` (stereo not given) reads 4.46% (inactive); that for `CCOc1ccc(NC(=O)C2CC(=O)N=C(N)S2)cc1` (stereo not given), -0.59% (inactive); that for `Cc1cccc2c1-c1sc(C(=O)NCCCN3CCc4ccccc4C3)cc1CO2`, 45.9% (active). Regarding `Cc1ccc(OC(=O)c2c(C)nn(-c3ccccc3)c2C)cc1`, the inhibition is -5.29% (inactive). The result for `COC(=O)c1cc(NC(=O)CN2CCN(C(C)=O)CC2)cc(C(=O)OC)c1` reads 1.81% (inactive); that for `CCCCN1C(N)=NC[C@@H]1CC1CCCCC1`, -1.98% (inactive). The same measure for `O=[N+]([O-])c1c(NCCO)cc(Sc2nc3ccccc3s2)c2nonc12`: 74.6% (active). The result for `C=CCn1c(N)cc(=O)nc1SCC(=O)Nc1cccc2ccccc12` reads 0.21% (inactive); that for `COC(=O)c1cccc(-n2[nH]nnc2=S)c1`, 2.86% (inactive); that for `O=C(Nn1cnc2ccccc2c1=O)c1ccc(F)cc1Cl`, 0.01% (inactive). For the molecule `Cc1ccc(C)c(N2CCN(C(=O)CCc3nc(-c4cccc(C(F)(F)F)c4)no3)CC2)c1`, the inhibition was -9.53% (inactive). In the case of `OCCC1CN(Cc2ccc3nsnc3c2)CCN1C1CCCCC1` (stereo not given), the inhibition was 26.8% (active). The result for `CSc1ccc(S(=O)(=O)N2CCC(C(=O)NCc3ccncc3)CC2)cc1` reads -10.4% (inactive); that for `CC(=O)c1ccc(N2CCN(C(=O)c3ccc4nc[nH]c4c3)CC2)cc1`, 4.68% (inactive). In the case of `Cc1sc2nc(CSCC(=O)Nc3c(Cl)cccc3Cl)[nH]c(=O)c2c1C`, the inhibition is -1.67% (inactive). The result for `COc1cccc(C(=O)NNS(=O)(=O)c2ccc(F)cc2)c1` reads 9.85% (inactive); that for `CC1(C)Cc2c(sc3nc4n(c(=N)c23)CCCCC4)CO1`, 3.83% (inactive). The result for `COC(=O)[C@@]12CCCN1[C@H](c1ccc(-c3ccc(F)cc3)c(OC)c1)[C@H]1C(=O)N(C)C(=O)[C@H]12` reads 0.47% (inactive); that for `O=C(Nc1ccccc1)c1nnsc1S(=O)(=O)c1ccc(Cl)cc1`, 70.3% (active). With `COc1ccc(NC(=O)/C(Cl)=C(/Cl)S(=O)Cc2ccc(C)cc2)cn1` (stereo not given), the inhibition was 50.8% (active).

As to `CCc1cc2c(NC3CCCC3)ncnc2s1`, the inhibition is 11.2% (inactive). The same measure for `CN(C)c1ccc(N/C=C/C(=O)C(F)(F)F)cc1`: -4.11% (inactive); for `COC(=O)/C(=C1\Oc2ccc(C(C)(C)C)cc2S1)C(F)(F)F`: -0.07% (inactive); for `Cc1ccccc1C(OCCN(C)C)C1CCCCC1` (stereo not given): 83% (active). The result for `COc1ccc(C(=O)N2CCCCC2c2cc(C(=O)Nc3ccccc3)no2)cc1` (stereo not given) reads -6.76% (inactive). For `CCCC(=O)Nc1ncnc2c1ncn2[C@@H]1O[C@@H]2OP(=O)(O)OC[C@H]2[C@H]1OC(=O)CCC`, the inhibition is -12.4% (inactive). The result for `Cc1ccc(C(=O)NC(=S)Nc2ccc3[nH]c(=O)[nH]c3c2)cc1C` reads -8.35% (inactive); that for `O=C(CSc1ccc(-c2ccc(-n3cccn3)cc2)nn1)Nc1ccc([N+](=O)[O-])cc1`, 101% (active); that for `Cc1ccc(C(=O)NCC(=O)OCc2nnc(-c3ccccc3)o2)cc1`, 8.37% (inactive). The result for `CCNC(=S)N(CCN(CC)CC)Cc1cc2cc3c(cc2[nH]c1=O)OCO3` reads 1.79% (inactive); that for `COc1ccc(C(=O)OCC(=O)NCC2CCCO2)cc1[N+](=O)[O-]` (stereo not given), -10.6% (inactive). The same measure for `CCc1ccc(CN(C)C(C)C(=O)Nc2ccc(S(=O)(=O)N3CCCC3)cc2)cc1` (stereo not given): 26.6% (active). On to `CCOc1cc(-c2noc(CCCC(=O)NC3CCCCC3)n2)ccc1OC`, for which the inhibition was -15.3% (inactive). Turning to `CN(C)CCOC(=O)C(c1ccccc1)C1(O)CCCC1` (stereo not given), the inhibition is 98% (active). The result for `C=CCOC(=O)C1=C(C)N=C2SCCC(=O)N2C1/C=C/c1ccccc1OC` (stereo not given) reads 1.49% (inactive); that for `C=CC[C@@H](CC(=O)N[C@@H](CO)Cc1ccccc1)C(=O)NCCOC(=O)[C@@H](CC=C)CC(=O)OC(C)(C)C`, -5.01% (inactive); that for `CCNS(=O)(=O)c1ccc(NC(=O)Nc2cccc(C(F)(F)F)c2)cc1`, 30.8% (active). The result for `O=C(Nc1ccc(Cl)c(C(F)(F)F)c1)C1Cc2c(-c3ccccc3Oc3ccccc3)ccnc2O1` (stereo not given) reads 6.27% (inactive); that for `Clc1ccc(-c2nnc(-c3ccccc3)nc2N2CCSCC2)cc1`, -4.43% (inactive). The result for `CCCCNCCS(=O)(=O)NCc1ccccc1` reads 7.64% (inactive). Turning to `OC[C@@H]1CN(Cc2ccc(-c3ccccc3)cc2)C[C@H](n2cnc3c(NC4CCCC4)ncnc32)O1`, the inhibition is 19.1% (inactive).

On to `COc1ccc(C(=O)NC2CC(C)(C)Cc3c2cnn3-c2ccccc2)c(OC)c1` (stereo not given), for which the inhibition was -2.19% (inactive). Regarding `CC1CCc2c(sc3c2C2=NS(=O)(=O)CCN2C=N3)C1` (stereo not given), the inhibition was -3.55% (inactive). The same measure for `Cc1sc2ncnc(N3CCC(C(=O)NNC(=O)c4ccc(F)cc4)CC3)c2c1C`: -17.4% (inactive); for `CCOc1cc(NC(=O)c2ccccc2C(=O)O)c(OCC)cc1NC(=O)c1ccccc1F`: -12.1% (inactive).

Take `Cc1ccc(C)c(S(=O)(=O)Nc2cccc(-n3cnnn3)c2)c1`: the inhibition was 4.01% (inactive). The result for `CCCC[C@@H]1CN=C(N)N1CCc1cc(C(F)(F)F)cc(C(F)(F)F)c1` reads 31.9% (active). The result for `CCCn1nc(C(=O)N2CCCc3ccccc32)c2ccccc2c1=O` reads 3.11% (inactive); that for `COC(=O)C1=C(N)Oc2cc(C)[nH]c(=O)c2C1c1ccc(Cl)cc1` (stereo not given), 0.29% (inactive). As for `Cc1cc(O)ccc1NC1=CC(=O)CC(C)(C)C1`, the inhibition was 2.61% (inactive).

Regarding `CCN(CC)c1ccc(/C=N/NC(=O)c2cnccn2)c(O)c1`, the inhibition was 33.1% (active). The same measure for `COc1cccc(CNn2cn[nH]c2=S)c1OCc1ccccc1`: -1.76% (inactive); for `Cc1ccc(C)c(NC2=NCC(=O)N2c2ccc3c(c2)OCCO3)c1`: 5.91% (inactive); for `O=C(/C=C/[C@H]1O[C@@H](n2ccc(=O)[nH]c2=O)[C@H](O)[C@@H]1O)NCc1ccccn1`: -0.74% (inactive). For `Cc1ccc(S(=O)(=O)N(Cc2ccc(Cl)cc2)c2ccccc2C(=O)NCc2cccnc2)cc1`, the inhibition was 2.37% (inactive). As to `COc1cc(NC(=O)COC(=O)CSc2ccc3ccccc3c2)c(C)cc1[N+](=O)[O-]`, the inhibition is -8.64% (inactive). The result for `O=CNc1cc(-c2ccc(C(=O)N3CCOCC3)cc2)cn2c(-c3ccc(F)cc3)cnc12` reads 0.14% (inactive); that for `Cc1cccc(NC(=O)c2nc(S(=O)(=O)Cc3ccccc3)ncc2Cl)c1`, 51.3% (active). The same measure for `COC(=O)c1c(C)oc(C)c1S(=O)(=O)NCc1ccc(Cl)cc1`: 12.7% (inactive); for `CCOC(=O)N1CCN(C(=O)c2cn(C)c3ccc(S(=O)(=O)N(CC)CC)cc3c2=O)CC1`: -13.5% (inactive).

For the molecule `Cc1cc(=O)n2nc(N3CCCC3C(=O)NCCCN3CC(C)CC(C)C3)sc2n1` (stereo not given), the inhibition was -11.3% (inactive). The result for `C[C@H]1CN([C@@H](C)CO)C(=O)Cc2cc(NC(=O)Cc3ccccc3)ccc2O[C@H]1CN(C)S(=O)(=O)c1cccs1` reads 35.1% (active); that for `CCOc1ccc(S(=O)(=O)N(CC(=O)NCC(F)(F)F)Cc2ccco2)cc1`, -2.55% (inactive); that for `COc1ccccc1C(=O)NC(=O)COC(=O)c1ccco1`, -3.72% (inactive). The same measure for `NC(=O)C1(N2CCCC2)CCN(Cc2ccccc2)CC1`: -8.47% (inactive); for `Cc1nn(Cc2ccccc2)c(C)c1CNC(=O)c1ccc(F)c(S(=O)(=O)N2CCOCC2)c1`: -8.04% (inactive); for `O=C1CC[C@@H](C(=O)N2CSC[C@@H]2C(=O)Nc2ccc(C(F)(F)F)cc2)N1`: -9.06% (inactive). For `Cc1ccc(NC(=O)CN2CCc3ccccc3C2)cc1C`, the inhibition was 1.35% (inactive). The result for `CN(C(=O)CSc1nnc(-c2ccc3c(c2)OCO3)o1)C1CCS(=O)(=O)C1` (stereo not given) reads 0.5% (inactive); that for `COC(=O)c1ccc(CN2CCC(CO)(Cc3ccc(OC)cc3)CC2)cc1`, 31.7% (active). As for `COc1cccc(/C=C/C(=O)OCC(=O)N2CCCc3ccccc32)c1`, the inhibition was -7.08% (inactive). The same measure for `CCCN1C(=O)C(NC(C)=O)c2cc(OC)ccc21` (stereo not given): 13.9% (inactive). On to `FC(F)(F)c1cccc(-c2cc3ccccc3nc2N2CCCC2)c1`, for which the inhibition is 2.79% (inactive). Take `CCOc1ccccc1NC(=S)C(=C([O-])c1ccc2c(c1)OCCO2)[n+]1ccc(CC)cc1`: the inhibition is -1.01% (inactive).

On to `Cc1ccc(OCc2cc(C(=O)N(C)CCn3ccnc3C)no2)cc1C`, for which the inhibition is -0.14% (inactive). The same measure for `CC(=O)N1CCc2c(sc(NC(=O)CCS(=O)(=O)c3ccc(C)cc3)c2C(N)=O)C1`: -0.18% (inactive); for `Cn1c(=O)c2c(SCC(=O)NCC3CCCO3)nc(CC(C)(C)C)nc2n(C)c1=O` (stereo not given): 2.72% (inactive); for `COc1ccc(Cl)cc1C=CC=NNC(=O)c1ccncc1`: -14.8% (inactive). The result for `CCn1c2ccccc2c2cc(NC(=S)N3CCOCC3)ccc21` reads 3.52% (inactive); that for `CCC(C(=O)OCCN(CC)CC)c1ccccc1` (stereo not given), 54.1% (active). The result for `CCOCCCN1C(=O)CN(C2CCCCC2)C(=O)C1c1ccc(OCC)c(OC)c1` (stereo not given) reads 5.54% (inactive). `CCCCc1nc2ccc(F)cc2cc1C`: the inhibition was -4.37% (inactive).

Consider `CCc1nc2c(OCc3ccc(C(F)(F)F)cc3)cccn2c1N(C)C(=O)CC(C)C`, for which the inhibition is 3.96% (inactive). For `COc1ccc(S(=O)(=O)NC2(C(F)(F)F)N=C3SCCN3C2=O)cc1` (stereo not given), the inhibition is -9.21% (inactive).
